# HT1080-NT tox – kills 2HG-producing HT-1080-NT fibrosarcoma cells; HT-1080-NT fibrosarcoma viability, CellTiter-Glo ATP luminescence, 48 h; Potency, µM (top dose mostly 46.1 µM), for the others: at the highest dose activity, negative = less viability, actives largely listed as cytotoxic; hit rate 1.6% among 360,000;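 further: NT is the 2HG producing partner of a matched IDH1 knockdown line; 0% = DMSO-treated cells and -100% = media-only wells without cells; nearly all actives have a fitted effect of over 55% in size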
#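 HT-1080-NT fibrosarcoma cells (2HG-overproducing), 750 cells/well in RPMI with 5% FBS, dosed after 2 h and incubated 48 h at 37C. CellTiter-Glo luminescence normalized to DMSO and no-cell wells; concentration-response curves fitted and classed.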
# ATXN2 expr inh – reduces ATXN2 reporter expression in HEK-293 cells; HEK-293 ATXN2-luciferase reporter, luminescence, 24 h; Potency, µM (doses to about 57 µM), for inactives: top-dose activity change, negative = inhibition, most hits filed as inhibitors; hit rate 0.72% among 360,000; AID 1745845; further: on the % scale 0 is the no-effect control and ±100 the full control effect; nearly all actives have a fitted effect of over 55% in size
#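 ATXN2-luciferase reporter cells (luciferase flanked by upstream and downstream ATXN2 gene portions) were treated 24 h at 37 °C with compounds at up to 57 uM. SteadyGlo luminescence gave expression; GF-AFC fluorescence gave viability.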
# ATXN viability – reduces viability in counter-screen for ATXN expression inhibitors; S2 cells (HEK-293 line with an ATXN2-luciferase reporter) viability, CellTiter-Fluor protease fluorescence, 24 h; Potency, µM (doses to about 56.7 µM), hits mostly cytotoxic; hit rate 0.49% among 400,000; AID 651635; further: nearly all actives have a fitted effect of over 40% in size
# HepG2 viability – HepG2 cytotoxicity, counter-screen for TGF-b inhibitors; hit rate 0.76% among 410,000; HepG2 CAGA-GFP viability, ATP luminescence, 18 h; AID 588856; Potency, µM (series often up to 46.1 µM), for inactives: at the top dose activity change, negative = cytotoxicity, hits mostly cytotoxic
#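 HepG2 CAGA-GFP cells (1000/well, DMEM with 1% FBS) received compound, then TGF-beta at 500 pg/mL final, and were incubated 18 hours at 37 degrees C. Viability was read by CellTiter-Glo luminescence. Media-only wells were set as complete cell-killing and DMSO as no toxicity.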
# TGFb inhibitor – TGF-b pathway inhibition; Potency, µM (doses to about 46.1 µM), without a hit: at the top dose activity, negative = inhibition, actives largely listed as inhibitors; AID 588855; HepG2 CAGA-GFP TGF-b/SMAD3 reporter, GFP fluorescence, 18 h; TGF-beta stimulated, 500 pg/mL final; hit rate 1.2% among 410,000; further: on the % scale 0 is the no-effect control and ±100 the full control effect; nearly all actives have a fitted effect of over 65% in size
#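 HEPG2 CAGA-GFP, 1000 cells/well; 2 h settle, 37 C; cpd via pin tool; TGF-b 500 pg/mL final; 18 h, 37 C; GFP imaging ex488/em500-530; %Activity normalised to -TGF-b and +DMSO controls; CRC fit, curve class.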
# HT1080 IDH1KD tx – HT-1080 IDH1 knockdown cell toxicity (counter line); HT-1080 IDH1 knockdown viability, ATP luminescence, 48 h; Potency, µM (top dose mostly 46.1 µM), without a hit: top-dose activity, negative = toxicity, most hits filed as cytotoxic; hit rate 2% among 360,000;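 further: 0% = DMSO wells and -100% = cell-free medium wells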
#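 IDH1KD HT-1080 cells, 750/well, RPMI + 5% FBS; compound pinned after 2 h settling; 48 h, 37 °C; CellTiter-Glo luminescence; % activity normalised to DMSO and no-cell wells; curves fitted, classed by r2 and efficacy.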
# An asterisk follows results filed as active; i = inactive; ? = inconclusive; nt = no result given. Sampled rows, rich in hits. Any-hit rate of the full collection: about 3.9%. The call rests on the fitted dose curve; in most records, active means well fitted curve in the direction sought with a large enough effect; inconclusive means small, poorly fitted or top-dose-only effect, or another doubt; inactive means no such curve, though single readings can be large; an effect the other way counts as inactive or inconclusive. Potency means the concentration at half of the fitted maximal effect.
SMILES,HT1080-NT tox,ATXN2 expr inh,ATXN viability,HepG2 viability,TGFb inhibitor,HT1080 IDH1KD tx
CC(C)=CCn1c2ccc(NC(=O)NCc3ccc(F)cc3)cc2c(=O)n1C,?,-6%,?,5%,-14%,2.3µM*
CC1CCC(C(C)C)C(OC(=O)CSc2nccc(=O)[nH]2)C1 (stereo unspecified),4%,4%,i,-35%,6%,4%
CC1C(=O)C(C)C(c2ccc(Br)cc2)NC1c1ccc(Br)cc1 (stereo unspecified),0%,nt,?,-2%,-21%,-11%
Cc1cc(C)c2nc(C)cc(N/N=C/c3ccc(O)cc3)c2c1,5.2µM*,?,?,18µM*,20µM*,5.8µM*
Cc1ccc(CS(=O)(=O)c2ncc(Cl)c(C(=O)Nc3nc4ccc(F)cc4s3)n2)cc1,nt,-26%,?,-40%,?,nt
CCCCCn1c(NCc2ccc(OC)cc2)nc2ccccc21,nt,?,?,-48%,13µM*,nt
Cc1ccc2[nH]c(=O)c(C3C(C#N)=C(N)Oc4c3ccc3cccnc43)cc2c1 (stereo unspecified),-27%,?,nt,-110%,10µM*,?
Cc1cc(=O)oc2cc(OCC3CC(c4ccccc4)=NO3)ccc12 (stereo unspecified),11µM*,18%,i,-15%,7%,?
Cc1cc(C)cc(NC(=O)c2ccc([N+](=O)[O-])o2)c1,?,?,?,13µM*,11µM*,16µM*
CCOc1ccc(-c2c(C(=O)N/N=C/c3sccc3C)nnn2-c2nonc2N)cc1,18%,-17%,?,1%,-9%,0%
Cc1ccc(Nc2nc(-c3ccccc3)nc3ccccc23)cc1,nt,?,?,-56%,?,nt
CN1CCN(c2nc(-c3ccccn3)nc3ccccc23)CC1,7.9µM*,?,?,-46%,12%,7.9µM*
Nc1ccn(C2CO[C@H](CO)O2)c(=O)n1 (stereo partly specified),nt,-3%,i,nt,nt,nt
CCC(CC)COC(=O)C1=C(C)NC(=O)NC1c1ccc(N(C)C)cc1 (stereo unspecified),1%,nt,i,7.9µM*,?,0%
COc1ccc2nc(Sc3c([N+](=O)[O-])nc(C)n3Cc3ccccc3)[nH]c2c1,?,-16%,?,-32%,?,21µM*
COc1ccccc1-c1noc(CSc2nnc(Cc3ccccc3)n2-c2ccc(C)c(C)c2)n1,nt,?,nt,-56%,?,nt
CCCC(CC)Sc1nc2c([nH]1)c(=S)n(C)c(=O)n2C (stereo unspecified),4%,-28%,i,-1%,7.9µM*,-12%
COc1cc(CNC(=O)Nc2nc(C(N)Cc3ccc(Cl)cc3)cs2)cc(OC)c1OC (stereo unspecified),6.5µM*,?,25µM*,18µM*,?,?
Cc1cc2ccc3ccccc3c2cc1CN(C)C,33µM*,28%,i,-39%,16µM*,18µM*
CCOc1ccc(CN2CCN(Cc3ccc4c(c3)c3ccccc3n4CC)CC2)cc1,nt,nt,nt,-76%,10µM*,nt
Cc1ccccc1NC(=O)c1c(NC(=O)C(F)(F)F)sc2c1CCCCC2,nt,nt,nt,-38%,1.4µM*,nt
Oc1ccc2ccccc2c1N=Nc1ccccn1,?,?,nt,-21%,-46%,?
Cc1cc(C)c(NC(=O)CN2C(=O)c3cccnc3Oc3ccc(C)cc32)c(C)c1,nt,nt,nt,1%,-5%,nt
Cc1ccc(C)n1-c1c(C(=O)NCCCN2CCN(c3ccc(F)cc3)CC2)sc2ncccc12,nt,-21%,i,-33%,?,nt
Cn1c(N/N=C/c2cc3ccccc3nc2Cl)nc2ccccc21,?,5%,i,5.6µM*,147%,?
SMILES,HT1080-NT tox,ATXN2 expr inh,ATXN viability,HepG2 viability,TGFb inhibitor,HT1080 IDH1KD tx
Cc1ccnc(NC(=O)c2ccc(S(=O)(=O)N3CCCCC3)cc2)c1,20%,12%,i,-12%,-2%,13%
CC(NCC(O)c1ccc([N+](=O)[O-])cc1)C12CC3CC(CC(C3)C1)C2 (stereo unspecified),18µM*,2%,i,-30%,9%,23µM*
Cc1ccccc1Oc1nc2c(C)cccn2c(=O)c1/C=C(\C#N)C(=O)NC1CCS(=O)(=O)C1 (stereo unspecified),?,-31%,?,6.3µM*,?,13µM*
CC(C)(C)c1ccc(OCCOc2ccc(C(C)(C)C)cc2NC=O)c(NC=O)c1,?,nt,?,-2%,?,15µM*
N#Cc1ccc(C(=O)Nc2nnc(-c3cccs3)o2)cc1,-20%,?,i,-20%,-9%,-28%
CCOc1ccc(-n2cc(-c3ccccc3)c3c(N4CCN(c5ccccc5OC)CC4)ncnc32)cc1,nt,nt,nt,-10%,-2%,nt
COc1ccc(NC(=O)CCN2C(=O)C3C4CCC(C4)C3C2=O)cc1 (stereo unspecified),-19%,18%,?,9%,19%,?
CCCN1CNc2c(c(=O)[nH]c(=S)n2CCc2c(OC)cccc2OC)C1,3%,nt,nt,nt,nt,16%
COc1ccc(CNC(=O)CNC(C)c2ccc(F)cc2)cc1 (stereo unspecified),-2%,0%,i,8%,-3%,5%
Cc1ccccc1N1CC(=O)N(c2ccccc2C)CC1=O,8%,-1%,i,-5%,11%,3%
COC(=O)C1=C(C)N(CCC2=CCCCC2)C(=O)C1,5%,22%,i,-1%,-5%,-1%
Cc1cc(C)nc(/N=C(\N)Nc2ccc(-c3ccccc3)cc2)n1,16µM*,?,i,-27%,?,16µM*
OC[C@@H]1CN(Cc2ccccc2)C[C@H](n2cnc3c(NCc4ccc(F)cc4)ncnc32)O1,-15%,32%,i,-1%,?,6%
Oc1ccc(Cn2ccnc2)c2cccnc12,?,0%,i,-37%,-23%,?
Cc1ccc(CNC(=O)c2c(Nc3c(C)cccc3C)sc(C(=O)c3ccccc3)c2N)cc1,nt,?,nt,-60%,13µM*,nt
COc1ccc(/C=C\c2onc(C)c2S(=O)(=O)N2CCC(C(=O)Nc3ccc(C)cc3C)CC2)cc1,nt,nt,nt,-2%,-4%,nt

# Screens (PubChem BioAssay)
